In all, about 63,000 compounds went through this assay and about 1,100 (1.7%) were called active. The sample as a whole holds a higher share of actives than the screen did. Potency and affinity values are given separately. A number with no mark means an inactive call. No stated cut-off is given here; in the data, active means cytotoxicity above about 50%; inactive means the rest.
Test: cytotoxicity in HPDE-C7 cells, cell-based, fluorescence, HTS (AID 430);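 further: cells exposed to compound for 48 hours before viability readout; 0% = vehicle and 100% = reference cytotoxic drug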
Details: HPDE-C7 pancreatic duct cells viability, at 10 µM, hits give high values
In the case of `CN(c1nc(-c2ccccc2)cs1)C1CCS(=O)(=O)C1` (stereo not given), the cytotoxicity is reported as 4.5%.
`CC(=O)[C@@H]1[C@@H]2C(=O)N(Cc3ccccc3)C(=O)[C@@H]2C2c3ccccc3C=CN21` (stereo not given in full) showed a cytotoxicity of 3.9%.
In the case of `CN1CCN(CCCNC(=O)c2cc3c(-c4ccc(Cl)cc4)nn(C)c3s2)CC1`, the cytotoxicity is reported as 13.3%.
`O=C(NCc1ccc2c(c1)OCO2)c1ccc2c(=O)n(C3CCCC3)c(=O)[nH]c2c1` gave a cytotoxicity of 2.7%.
Work on `O=C(CSc1nnc(-c2cccs2)o1)N1CCCc2ccccc21` yielded a cytotoxicity of -17.8%.
`CCOc1ccc(-c2nc(N)nc(C)c2-c2ccc(OC)c(OC)c2)c(O)c1` showed a cytotoxicity of 3.7%.
In the case of `Cc1ccc(-c2[nH]c(=O)n3ccncc23)s1`, the cytotoxicity is reported as -9.9%.
With `CCCc1nc(N2CCCC2)c(C#N)c2c1CCCC2` the cytotoxicity was 51.6% (active).
Work on `Cn1c(=O)c2c(nc(N3CCCCCC3)n2CC(O)COc2ccccc2)n(C)c1=O` (stereo not given) yielded a cytotoxicity of 3.5%.
For `COc1ccc(-c2nnc3ccc(SCC(=O)N4CCN(c5ccccc5)CC4)nn23)cc1`, the cytotoxicity was -6.6%.
`O=C(C1CCC(Cn2c(=S)[nH]c3ccccc3c2=O)CC1)N1CCOCC1` (stereo not given) gave a cytotoxicity of -5.9%.
For `Cc1ccc(NS(=O)(=O)c2ccc(OCC(=O)NCc3ccco3)cc2)cc1`, the cytotoxicity was 6.8%.
For `Nc1nc(-c2ccccc2)cc(N2CCCCC2)n1`, the cytotoxicity was 50.6% (active).
`O=C(Cn1c(=O)n(-c2cccc(Cl)c2)c(=O)n1CC(=O)N1CCCCC1)N1CCCCC1` gave a cytotoxicity of 1%.
`COc1cccc(CNC(=O)Cn2cccc2)c1` showed a cytotoxicity of -4.3%.
Work on `CCCn1c(SCC#N)nc2c(c1=O)C1(CCCC1)Cc1ccccc1-2` yielded a cytotoxicity of 47.8%.
With `CN(C)CC(C(=O)c1ccccc1)c1ccccc1` (stereo not given) the cytotoxicity was 103% (active).
Work on `N#CCCn1cc(C(CC(=O)c2ccc(Br)cc2)C(=O)O)c2ccccc21` (stereo not given) yielded a cytotoxicity of -21.4%.
In the case of `N#Cc1cc2c(nc1SCC(=O)Nc1sc3c(c1C#N)CCC3)CCCCC2`, the cytotoxicity is reported as 23.2%.
Work on `Cc1[nH]c(=O)[nH]c(=O)c1S(=O)(=O)N1CCCC(C(=O)NCCc2ccc(Cl)cc2)C1` (stereo not given) yielded a cytotoxicity of -9.4%.
Work on `CCOC(=O)N1CCN(C(=O)CCc2c(C)nc3c(c(C)nn3-c3ccc(C)c(C)c3)c2C)CC1` yielded a cytotoxicity of -7.7%.
For `CCc1cc(C(=O)Cc2ccc(F)cc2)c(O)cc1O`, the cytotoxicity was 54.4% (active).
For `O=C(NCc1cccnc1)c1cc(-c2ccco2)on1`, the cytotoxicity was 1.9%.
For `CCOc1ccccc1C1NC(=O)NC(C)=C1C(=O)OC1CCCCC1` (stereo not given), the cytotoxicity was 1.9%.
Compound `COC(=O)c1c(C)nn(-c2ccccc2)c1N` has a cytotoxicity of 4.7%.
With `CSc1nnc2n(-c3ccccc3)c(=O)c3c4c(sc3n12)CCC4` the cytotoxicity was 11.5%.
Compound `OCc1ccnc2c(O)cccc12` has a cytotoxicity of -13.3%.
With `COc1cc(OC)cc(C(=O)Nc2ccc(-c3nc4ccccc4o3)cc2)c1` the cytotoxicity was 74.2% (active).
`O=C(NCc1ccco1)C1OCCc2ccccc21` (stereo not given) showed a cytotoxicity of -15.1%.
Work on `CC1(C)Cc2c(C#N)c(SCC(=O)c3ccccc3)nc(N3CCOCC3)c2CO1` yielded a cytotoxicity of -5.6%.
`CC1CCCN(S(=O)(=O)c2ccc(NC(=O)c3cccc(-n4cnnn4)c3)cc2)C1` (stereo not given) gave a cytotoxicity of 18.2%.
Work on `O=C1CC(c2ccc3c(c2)OCO3)c2cc3c(cc2N1)OCO3` (stereo not given) yielded a cytotoxicity of -5.6%.
`CCOC(=O)CN1C(=O)C(O)=C(C(C)=O)C1c1ccccc1` (stereo not given) gave a cytotoxicity of -3.4%.
With `CCOC(=O)Cc1csc(NS(=O)(=O)c2ccc3c4c(cccc24)C(=O)N3CC)n1` the cytotoxicity was 8.7%.
For `CCOC(=O)c1[nH]c2c(c1C)C(=O)CC(c1ccc(F)cc1)C2` (stereo not given), the cytotoxicity was 70.4% (active).
Compound `N#CC1=C(N)Oc2cc(O)ccc2C1c1ccccc1` (stereo not given) has a cytotoxicity of -11.3%.
For `CCN1CCCC1CNC(=O)C1CCCN(S(=O)(=O)c2cccc3nsnc23)C1` (stereo not given), the cytotoxicity was 61.7% (active).
For `CCOC(=O)C1CCN(C(=O)CN(Cc2ccc(Cl)cc2)S(C)(=O)=O)CC1`, the cytotoxicity was -1%.
Compound `CC1(C)CC(=O)C(C(C2=C(O)CC(C)(C)CC2=O)c2cccc(O)c2)C(=O)C1` (stereo not given) has a cytotoxicity of 10.5%.
With `COc1ccccc1-c1nnc(Nc2nc3c(OC)cccc3s2)o1` the cytotoxicity was 54.9% (active).
For `CC1CC(C)CN(S(=O)(=O)c2ccc(C(=O)Nc3nnc(-c4cccs4)o3)cc2)C1` (stereo not given), the cytotoxicity was 69.8% (active).
For `COc1cc(NS(=O)(=O)c2ccc(OC)c(C)c2C)c(OC)cc1Cl`, the cytotoxicity was 60.7% (active).
`CCOC(=O)c1ccc(N2C(=O)C(C)=C(C)C2=O)cc1` gave a cytotoxicity of -4.6%.
`COc1cc2c(cc1OC)C1=C(C#N)CN(CC(=O)O)CN1CC2` showed a cytotoxicity of -4.5%.
With `O=C(Nc1ccc(-c2nc3ccccc3o2)cc1)c1ccc2c(c1)OCO2` the cytotoxicity was 2%.
With `COc1ccc(/C=N/n2cc(-c3ccc(OC)cc3)nc2N)cc1` the cytotoxicity was -8.1%.
For `N#CCCN(Cc1cccnc1)C(=O)c1ccc(S(=O)(=O)N2CCOCC2)cc1`, the cytotoxicity was -11%.
For `Cc1cc2nc(NC3=NCN(Cc4ccc5c(c4)OCO5)CN3)nc(C)c2cc1C`, the cytotoxicity was 93.4% (active).
With `COc1ccc(C(=O)c2ccc(OC)c(OC)c2)cc1OC` the cytotoxicity was -8.6%.
With `Cn1c(N2CCN(c3ccccn3)CC2)nc2c1c(=O)n(Cc1ccc(Cl)cc1)c(=O)n2C` the cytotoxicity was 66.4% (active).
For `COc1ccc(-n2nc3c(c2NC(=O)c2cc4ccccc4oc2=O)CS(=O)(=O)C3)cc1`, the cytotoxicity was -14.8%.
Compound `O=C(CSc1nnc(SCc2ccc(Cl)cc2)s1)N1CCN(C(=O)c2ccco2)CC1` has a cytotoxicity of -25.8%.
For `CCOc1cc2c(C#N)c(N3CCOCC3)nc(N)c2c(N)n1`, the cytotoxicity was 23%.
In the case of `COc1ccc(OC)c(NC(=O)c2cc3n(n2)C(C(F)(F)F)CC(c2ccc4c(c2)OCO4)N3)c1` (stereo not given), the cytotoxicity is reported as 44.5%.
`Clc1ccc2oc(-c3ccccc3)nc2c1` showed a cytotoxicity of -4.4%.
With `COC(=O)c1cc(=O)n(Cc2ccco2)c(=Nc2ccc(F)c(Cl)c2)s1` the cytotoxicity was 82.7% (active).
Compound `COC(=O)c1c(NC(=O)c2ccoc2C)sc2c1CCC2` has a cytotoxicity of -21%.
In the case of `CCc1nnc(NC(=O)c2ccc(S(=O)(=O)N(CC)Cc3ccccc3)cc2)o1`, the cytotoxicity is reported as 35.7%.
In the case of `Cn1c(=O)c2c(nc(Oc3ccccn3)n2C)n(C)c1=O`, the cytotoxicity is reported as -12.5%.
Compound `COCCCNC(=O)c1ccc(N2CCCC2)c(NS(=O)(=O)c2ccc(C)cc2)c1` has a cytotoxicity of -13.4%.
For `CCCCCCOC(=O)C(C#N)c1nc2ccccc2nc1N1CCN(CC)CC1` (stereo not given), the cytotoxicity was 12.4%.
With `O=C(Nc1nc2ccccc2n1CCOc1ccccc1)c1ccco1` the cytotoxicity was -12.8%.
`COc1cccc(-c2nnc(NC(=O)c3ccc(S(=O)(=O)N4CCOCC4)cc3)o2)c1` showed a cytotoxicity of 13.7%.
For `Cc1ccc(-c2nnn(CCC(=O)N3CCCCC3C)n2)cc1` (stereo not given), the cytotoxicity was -5.2%.
For `COc1ccccc1N1CCN(C(=O)c2ccc3nc(-c4ccco4)c(-c4ccco4)nc3c2)CC1`, the cytotoxicity was 8.9%.
In the case of `N#CC1=C2SCN(c3ccccc3)CN2C(=O)CC1c1cccs1` (stereo not given), the cytotoxicity is reported as -3.1%.
Compound `CC(C)(C)n1nnnc1C(c1cccs1)N(Cc1ccccc1)Cc1ccco1` (stereo not given) has a cytotoxicity of -4.3%.
For `Cn1c(-c2ccc3c(c2)OCO3)cnc1NCc1ccc(Cl)cc1`, the cytotoxicity was 43.1%.
Compound `CC1(C)Cc2c(C#N)c(SCc3ccccc3)nc(N3CCOCC3)c2CO1` has a cytotoxicity of 18.9%.
`CN(C)/C=c1\sc2c(C#N)cc(C(=O)c3ccc(Br)cc3)n2c1=O` showed a cytotoxicity of -29.6%.
With `CCN(C(=O)CSc1nc2nc(C)cc(C)n2n1)c1cccc(C)c1` the cytotoxicity was -9%.
`CC(NC(=O)NC1CCCCC1)C(c1cccs1)N1CCOCC1` (stereo not given) showed a cytotoxicity of -7.5%.
Compound `COc1ccc(CN(CCCN2CCOCC2)S(=O)(=O)N(C)C)cc1OC` has a cytotoxicity of -7.2%.
For `COc1cc(NS(=O)(=O)c2ccc(C)cc2)c2ncccc2c1`, the cytotoxicity was 57.2% (active).
In the case of `CCOc1ccc(NS(=O)(=O)c2ccc3[nH]c(=O)oc3c2)cc1`, the cytotoxicity is reported as -0.3%.
In the case of `CCOc1ccc2[nH]c(=O)c(CN(Cc3ccco3)C(=O)c3cccc(F)c3)cc2c1`, the cytotoxicity is reported as 78% (active).
Work on `Cc1ccc(CCNC(=O)c2nnn(-c3cc(C)cc(C)c3)c2N)cc1` yielded a cytotoxicity of 3.4%.
`O=S(=O)(Nc1cccc(-c2cn3ccsc3n2)c1)c1ccc(F)cc1` showed a cytotoxicity of 33.8%.
`O=C(Nc1ccc(Cl)cn1)c1cccnc1` gave a cytotoxicity of 13%.
Compound `COc1ccc(CNC(=O)c2cc(-c3ccc(OC)c(OC)c3)on2)cc1` has a cytotoxicity of 1%.
For `CCn1c(=O)cc(SCC(=O)Nc2ccc3c(c2)OCO3)c2ccccc21`, the cytotoxicity was 0.7%.
In the case of `Cc1cc2c(c(=O)n1CCN(C)C)C(c1ccc(Br)cc1)C(C#N)=C(N)O2` (stereo not given), the cytotoxicity is reported as 73.4% (active).
Compound `COc1ccccc1C(=O)NCCn1cc(SCC(=O)Nc2nnc(C)s2)c2ccccc21` has a cytotoxicity of -8%.
For `CN1/C(=C\C(=O)c2ccco2)C(C)(C)c2ccccc21`, the cytotoxicity was -14.9%.
`O=C(CCSc1ccccc1)Nc1ccc(S(=O)(=O)N2CCOCC2)cc1` gave a cytotoxicity of 1.8%.
`CC(C)Sc1nc(SCC(=O)NCc2ccco2)c2c3c(sc2n1)COC(C)(C)C3` showed a cytotoxicity of 24.2%.
Compound `O=C(Cn1cc2c(n1)CCCC2)NCCc1ccccc1` has a cytotoxicity of -13%.
`COc1ccc(-n2nc(C(=O)N3CCC(C#N)CC3)c3c4ccccc4n(C)c3c2=O)cc1` gave a cytotoxicity of -4.7%.
With `COc1ccccc1NC(=O)Nn1cnnc1` the cytotoxicity was -17.6%.
In the case of `CCCCOc1cc(C)nc(NCc2ccccc2)n1`, the cytotoxicity is reported as -30.8%.
With `N#CC1=C(N)NC(SCC(=O)Nc2ccccc2)=C(C#N)C12CCCC2` the cytotoxicity was 1.6%.
With `O=S(=O)(Nc1cccc2cccnc12)c1ccc(S(=O)(=O)N2CCCC2)cc1` the cytotoxicity was 57.1% (active).
`Cn1c(=O)c2c(SC3CCCC3)nc(CC(C)(C)C)nc2n(C)c1=O` showed a cytotoxicity of -9%.
With `O=C1OCCN1CCN(CN1C(=O)CCC1=O)CN1C(=O)CCC1=O` the cytotoxicity was 5.9%.
In the case of `CCCc1cc(C(N)=O)c(NC(=O)C2CCCO2)s1` (stereo not given), the cytotoxicity is reported as -5.1%.
